Measured values reported in PubChem BioAssay AID485297 (National Center for Advancing Translational Sciences (NCATS), 2010).
About 9,100 (2.8%) of roughly 320,000 compounds were called active. Roughly 3% stayed inconclusive and do not appear here. This is one part of a sample in which actives are shown more often than they occur. Unmarked numbers belong to inactive results. The call rests on the fitted dose curve; in most records, active means well fitted activation curve with a large enough effect; inconclusive means small, poorly fitted or top-dose-only effect; inactive means no such curve, though single readings can be large or run the other way.

Assay: qHTS Assay for Rab9 Promoter Activators; further: nearly all actives have a fitted effect of over 60% in size; on activation, negative = inhibition: % of control where 0% means no effect
Settings: Huh7 Rab9 promoter-luciferase reporter, luminescence, 24 h; series mostly up to 9.22 µM; activation, negative = inhibition: at the top concentration
Description: NIH Chemical Genomics Center [NCGC] NIH Molecular Libraries Probe Production centers Network [MLPCN] MLPCN Grant: MH089537-01 Assay Submitter (PI): Yiannis A. Ioannou NCGC Assay Overview: Niemann Pick Type C (NPC) is a rare neurodegenerative lipidosis that is characterized by lipid storage in the endosomal/lysosomal system. Treatment modalities for this devastating disease are currently non-existent due to the severe obstacles associated with accessing the central nervous system with proteins or genes (Ioannou, 2000). We have developed a new paradigm, termed "Orphan Receptor Bypass Therapy" (ORByT), to address these disorders. This paradigm posits the existence of endogenous "suppressor" proteins whose expression can dramatically improve LSD pathogenesis. The goal is the identification/discovery of small chemical compounds that can modulate the expression of these proteins and provide a new treatment modality for these devastating disorders. One such protein whose overexpression reverses aspects of the NPC phenotype is Rab9. We have developed and optimized a cell based luciferase reporter assay in 1536 well format for the identification of up-regulators of the Rab9 promoter.
The Rab9 promoter is cloned in front of the luciferase reporter gene, therefore […] promoter activation results in luciferase expression. Frozen stock of the Rab9 promoter transfected Huh7 cells were obtained from the laboratory of Dr. Yiannis Ioannou (The Mount Sinai School of Medicine, New York, NY). Cells were propagated and maintained at NCGC in medium containing RPMI-1640 supplemented with 10% FBS, 2mM L-glutamine, and 50ug/ml penicillin/streptomycin. Cells were harvested in and plated for assays in OP-MEM I reduced-serum medium supplemented with 10% FBS. The Amplite luciferase reporter gene assay kit was purchased from ABD Bioquest and prepared/stored according to manufacturers recommendations. qHTS Assay Setup: 1.Dispensed 5ul of Huh7 cells stably expressing Rab9-luciferase at a density of 1500 cells per well 1536-well plates. 2.Incubate cells at 37C, 5% CO2, and 95% humidity for 2 hours. 3.Transferred 23nl per well of compound in DMSO solution. 4.Incubated at 37C, 5% CO2, and 95% humidity for 24 hours. 5.Dispensed 3ul per well of Amplite reagent(ABD Bioquest) per well. 6.Incubate at ambient for 10 minutes. 7.Read using the luminescence protocol on the ViewLux plate reader (Perkin Elmer).
Potency means the concentration at half of the fitted maximal effect.

In the case of N#Cc1ccccc1NC(=O)c1cccc(COc2ccc(Cl)cc2Cl)c1, the Potency is reported as 447 nM (active).
With CCc1ccc(N(CC(=O)NCc2cccnc2)S(=O)(=O)c2ccccc2)cc1 the Potency was 3550 nM (active).
In the case of C/C(=N\NC(=O)OC(C)(C)C)c1ccc[nH]1, the Potency is reported as 2820 nM (active).
In the case of O=C(Nc1ccccc1)c1cc2ccccc2[nH]1, the Potency is reported as 2510 nM (active).
In the case of COc1ccc2[nH]cc(CCN3C(=O)c4ccc(C(=O)O)cc4C3=O)c2c1, the Potency is reported as 1000 nM (active).
For Nc1c(C(=O)c2cccs2)sc2nsc(SCCN3CCCCC3)c12, the Potency was 2510 nM (active).
In the case of CCOC(=O)c1sc(=NC(=O)/C=C/c2cccs2)n(C)c1C, the Potency is reported as 2820 nM (active).
For C=CCNC(=O)c1ccc2c3n(nc2c1)-c1ccc(C)cc1CO3, the Potency was 891 nM (active).
In the case of Cc1ccc(-n2cc3ccc([N+](=O)[O-])cc3n2)cc1, the Potency is reported as 355 nM (active).
In the case of COc1ccc(NC(=O)C2COc3ccccc3O2)cc1 (stereo unspecified), the Potency is reported as 3160 nM (active).

First: O=C(Nc1cccc2cccnc12)c1cccc(Cl)c1
Second: CSc1ccc(C#N)cc1NC(=O)c1cccc(Cl)c1
The “activation, negative = inhibition” value of the first is higher: 2.18% for the first, -1.51% for the second.

Going from CCN(c1ccccc1)S(=O)(=O)c1cccc(C(=O)NCc2ccccc2CN2CCOCC2)c1 to O=C(CN(c1cc(C(F)(F)F)ccc1Cl)S(=O)(=O)c1ccccc1)NCc1cccnc1, the “activation, negative = inhibition” value rises from -2.11% to 0.849%.

Compared with CN(CC(=O)Nc1ccc(Cl)cc1)CC(=O)Nc1cccc2ccccc12, O=C(Nc1cccc(NC(=O)c2ccc(Br)cc2)c1)c1ccccc1 is lower in “activation, negative = inhibition” value: -4.32% for the first, -4.51% for the second.

Going from C/C=C(/C)C(=O)O[C@@H]1c2cc3c(c4c2[C@@]2(CO4)C(=O)C(OC)=C(OC)C=C2C[C@@H](C)[C@H]1C)OCO3 to COc1ccc(NC(=O)CC2COc3ccccc3O2)c(OC)c1 (stereo unspecified), the “activation, negative = inhibition” value rises from -1.59% to 5.83%.

First: CCCNS(=O)(=O)c1ccc(CCC(=O)NCc2cccnc2)cc1
Second: CNS(=O)(=O)c1cccc(C(=O)OCCCC(=O)c2ccccc2)c1
The “activation, negative = inhibition” value of the first is lower: -7.87% for the first, -6.66% for the second.

Compared with Cc1ccc(CN2CC(C(=O)NNC(=O)Cn3ccc(C(F)(F)F)n3)CC2=O)cc1 (stereo unspecified), COc1ccc(CNC(=O)CN2C(=O)NC3(CCCc4sccc43)C2=O)cc1 (stereo unspecified) is higher in “activation, negative = inhibition” value: 1.15% for the first, 6.95% for the second.

First: CC(NC(=O)c1ccc(S(=O)(=O)Nc2ccccc2)cc1)c1ccc(S(N)(=O)=O)cc1 (stereo unspecified)
Second: Cc1cccc(C)c1NC(=O)C(Cl)C(=O)c1ccccc1 (stereo unspecified)
The “activation, negative = inhibition” value of the first is higher: 4.87% for the first, 0.571% for the second.

First: COc1ccccc1C(=O)Nc1ccc(OCC(=O)N2CCCCC2)cc1
Second: CCC(=O)c1ccc(OCC(=O)OCC(=O)N2CCc3ccccc3C2)cc1
The “activation, negative = inhibition” value of the first is lower: -4.82% for the first, -1.46% for the second.

First: O=C1CC[C@H](O)CCN1[C@H](CSc1ccc(Br)cc1)Cc1ccccc1
Second: O=C(CN1C2=NCCN2c2ccccc21)c1cccs1
The “activation, negative = inhibition” value of the first is lower: -7.37% for the first, -0.857% for the second.

Compared with CC(C)(CSc1nncn1/N=C/c1ccco1)NS(=O)(=O)c1ccc(Cl)cc1, Cc1ccc(-c2cn(S(=O)(=O)c3cccc([N+](=O)[O-])c3)nc2N)cc1 is higher in “activation, negative = inhibition” value: -3.33% for the first, -1.36% for the second.

Compared with Cc1ccccc1NC(=O)NNC(=O)OC(C)(C)C, CC(C)(C)OC(=O)N/N=C/c1ccc(C(=O)O)cc1 is higher in “activation, negative = inhibition” value: -1.38% for the first, 10.3% for the second.

Going from CCCCN(C(=O)C1CCC1)c1c(N)n(Cc2ccccc2)c(=O)[nH]c1=O to CCCCC/C=C/C1=CC(=O)C[C@H](c2ccc(Cl)cc2)C1, the “activation, negative = inhibition” value rises from -2.45% to 1.49%.

First: COc1ccc2[nH]c(C(=O)Nc3ccccc3Cl)cc2c1
Second: COc1ccc(C[C@H](C(=O)O)N2C(=O)c3ccc(C(=O)O)cc3C2=O)cc1
The “activation, negative = inhibition” value of the first is higher: -0.505% for the first, -0.624% for the second.

First: Cc1sc2ncnc(SCC(=O)Nc3ccc(CN4CCCC4)cc3)c2c1C
Second: O=C(CSc1ncnc2sccc12)N1CCN(C(=O)c2cccs2)CC1
The “activation, negative = inhibition” value of the first is lower: -3.72% for the first, 0.66% for the second.

Compared with Cc1ccc2[nH]cc(CCCN3C(=O)c4ccccc4C3=O)c2c1, Cc1ccc(CNC(=O)c2cccc3c2C(=O)c2ccc(N4CCC(C)CC4)cc2S3(=O)=O)cc1 is higher in “activation, negative = inhibition” value: -0.334% for the first, 15.8% for the second.

Compared with COc1cc([N+](=O)[O-])ccc1NC(=O)COC(=O)CCOc1ccc(C)cc1, COc1ccccc1CNC(=O)COC(=O)c1sc(C)nc1C is higher in “activation, negative = inhibition” value: -12.9% for the first, -3.97% for the second.

Compared with CCOC(=O)c1c(NC(=S)NC(=O)/C=C/c2cccs2)sc(C)c1C, CCOC(=O)c1sc(=NC(=O)c2ccc(Br)cc2)n(C)c1C is lower in “activation, negative = inhibition” value: 2.48% for the first, 0.397% for the second.

Going from Cc1cccc(-c2nc3ccc(C(=O)NCCN4CCN(C)CC4)cc3nc2-c2cccc(C)c2)c1 to C=CCNC(=O)c1ccc(C)c(Br)c1, the “activation, negative = inhibition” value falls from 2.86% to -1.69%.

Compared with CO[C@H]1[C@@H]2C=CO[C@@H](O[C@H]3O[C@@H](CO)[C@H](O)[C@@H](O)[C@@H]3O)[C@@H]2[C@@]2(CO)O[C@@H]12, Cc1c(O)c(C)c2c(c1O)C(=O)C[C@@H](c1ccccc1)O2 is higher in “activation, negative = inhibition” value: -3.32% for the first, -3.21% for the second.

Going from Cc1cc(C)nc(Nc2cc([N+](=O)[O-])ccc2C)n1 to CC(=O)c1cccc(NC(=O)C2COc3ccccc3O2)c1 (stereo unspecified), the “activation, negative = inhibition” value rises from -11.1% to 0.233%.

For CC(C)C[C@H](NC(=O)[C@H](O)[C@H](N)Cc1ccccc1)C(=O)O, the “activation, negative = inhibition” value was -1.46% [at 46.1 µM].
